In test [1] the target is 6-phosphogluconate dehydrogenase, decarboxylating (Homo sapiens) (UniProt P52209). Briefly: inhibition of human phosphogluconate dehydrogenase – biochemical, recombinant enzyme, NADPH absorbance, primary screen (AID 1159550). To be noted: recombinant 6PGD, NADPH absorbance 341 nm; at 10 µM; stronger effect = higher value.
Test [2] can be described thus: viability loss in pontine glioma line – cell-based, JHH-DIPG-1, MIPE4.0, CellTiter-Glo, qHTS, dose response (AID 1347062; cut-off not given, nearly all actives have AC50 up to about 27 µM). To be noted: JHH-DIPG-1 viability, CellTiter-Glo ATP luminescence. In general terms: Cellular ATP, detected with luciferase, serves as a proxy for viable cell number.
Test [3] in a line: viability loss in pontine glioma line – cell-based, SU-DIPG-IV, MIPE4.0, CellTiter-Glo, qHTS, dose response (AID 1347063; cut-off not given, nearly all actives have AC50 up to about 30 µM;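 also: compound exposure lasted 48 hours before the viability readout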). The following applies: CellTiter-Glo ATP luminescence.
Test [4] can be described thus: viability loss with induced miR-34 in A549 – imaging, A549 dox-inducible miR-34, nuclei and caspase counts, primary screen (AID 1347080;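 active = compounds whose cell count with miR-34 switched on is under 0.7 times the count with it off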). To be noted: A549 miR-34 inducible, Hoechst nuclei count, 48 h.
Test [5] is described as follows: MELAS cybrid and Rieske KO viability enhancers – cell-based, MELAS cybrids, Rieske KO mouse fibroblasts, CellTiter-Glo, primary screen (AID 1508586;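 active = mean z-score across replicates of 1.96 or higher in either the MELAS or the Rieske mutant cell line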;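 also: z relative to plate mean and SD of compound and empty wells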). The following applies: low glucose.
Test [6] concerns the target Mitogen-activated protein kinase 7 (Homo sapiens) (UniProt Q13164). Briefly: Gal4-ERK5 driven luciferase induction – cell-based, HTS, primary screen (AID 1508626;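 active = luciferase signal above three times the same-plate solvent-only control wells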;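 also: luciferase driven by Gal4-ERK5 fusion binding five Gal4 sites before minimal TATA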). To be noted: HeLa Gal4-ERK5 transactivation, 18 h, at 5 µM, stronger effect = higher value.
The target in test [7] is ATP-dependent translocase ABCB1 (Homo sapiens) (UniProt P08183). Briefly: P-glycoprotein substrate transport blockade – cell-based (AID 377; in the data active = fluorescence slope change above about 50%). To be noted: MDR1-expressing cells, fluorescent substrate accumulation slope; stronger effect = higher value; concentration not given here.
Test [8] in a line: compounds altering circadian rhythm period length – cell-based, LOPAC library, luminescence reporter (AID 2774; call rule not given here;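 also: values are relative to mean of DMSO wells on each plate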). To be noted: circadian reporter cells, at 7 µM, actives lie on both sides.
Test [9] can be described thus: compounds altering viability of human ES cells (AID 493140; call rule not given here;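 also: cells exposed to compounds for four days before counting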). To be noted: human embryonic stem cell survival screen; stronger effect = higher value.
A short description of test [10]: P. berghei load reduction in hepatocytes – cell-based, HepG2, luciferase luminescence, HepG2 viability, primary screen (AID 624349; in the data active = parasite load remaining mostly below about 12%, no sharp cut-off; inactive = mostly above about 10%;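 also: 100% = mean of DMSO negative control wells on the same plate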). To be noted: P. berghei liver stage in HepG2, luciferase luminescence, concentration not given here; parasite load remaining: stronger effect = lower value; viability: measured here: HepG2 viability without parasites.
Test [11] relates to Hepatitis C virus NS3 helicase. The test is described as follows: blockers of NS3h binding to ssDNA – biochemical, fluorescence polarization, LOPAC1280 library, primary screen (AID 687035; in the data active = inhibition above about 37%). The following applies: Purified HCV NS3 helicase, Cy5-dT15 ssDNA binding fluorescence polarization; stronger effect = higher value; concentration not given here.
Test [12] in a line: compounds altering Cy5-DNA-NS3h complex signal – biochemical, LOPAC1280, artefact control for HCV NS3 helicase inhibitor project (AID 687037; call rule not given here). To be noted: Cy5-DNA-NS3h complex fluorescence interference counterscreen.
Test [13] is described as follows: blockers of cellular phospholipid synthesis – cell-based, LOPAC library, screen 4, primary screen (AID 1347384; call rule not given here). To be noted: animal cells, phospholipid biosynthesis inhibition screen; at 10 µM.
Test [14] is described as follows: galactose survival enhancers in mitochondrial complex I cybrids – cell-based, galactose medium, ATP luminescence, primary screen (AID 1645843;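 active = z-score of at least 1.8 in each of two replicates, scored against plate mean and spread of sample wells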;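 also: positive z means more ATP and so rescue of galactose-driven cybrid death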). To be noted: complex I mutant cybrid cells, 72 h, stronger effect = higher value.
In test [15] the target is NAD(+) hydrolase SARM1 (Homo sapiens) (UniProt Q6SZW1). The test is described as follows: blocking NAD cleavage by SARM1 SAM-TIR – cell lysate, NAD-Glo luminescence (AID 1508614;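 active = compound whose remaining NAD level is above about 45 nM, limit read from the data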;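 also: higher remaining NAD means stronger inhibition of SARM1 NADase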). The following applies: SAM-TIR HEK293T lysate NADase, at 1 µM, stronger effect = higher value.
A short description of test [16]: blockers of polyQ-driven CASP3 activation – cell-based (AID 1583). The following applies: polyglutamine-induced caspase-3 activation, cell assay; stronger effect = higher value;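 tested at 10 µM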.
Test [17] in a line: yeast 75Q aggregation reduction – 75Q-TubU reporter (AID 1593). The following applies: Yeast 75Q polyglutamine aggregation reporter.
A short description of test [18]: restoration of touch response, mutant HTT neurons – whole organism, C. elegans mechanosensory neurons, N-terminal huntingtin (AID 1599). The following applies: C. elegans polyQ-huntingtin mechanosensory neurons, stronger effect = higher value.
A short description of test [19]: blockers of cytochrome c efflux from mitochondria – biochemical, purified mitochondria (AID 1603).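 Also: mouse liver mitochondria challenged with calcium chloride; signal normalized to the plate average as 100%.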 To be noted: stronger effect = lower value.
Test [20] is described as follows: polyglutamine aggregate formation blockers (AID 1604). To be noted: polyglutamine-induced protein aggregation inhibition assay; stronger effect = higher value; tested at 2.5 µM.
Test [21] in a line: glutamate transport activators, MN-1 cells, MN-1 cell line (AID 1612).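 Also: tested at 1 µM final; 0% = mean of DMSO vehicle wells on each plate; positive means more glutamate uptake than control and negative means less.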 To be noted: MN-1 motor neuron cells, stronger effect = higher value.
The nature of test [22]: GFP-Q80 aggregate reduction, neuronal-like cells, cell-based, NGF-treated PC12, GFPQ80 (AID 1614).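 Also: lower means fewer inclusions and 0 means no inclusions at all.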 The following applies: PC12 NGF-treated GFP-polyQ80 inclusion reduction.
A short description of test [23]: 75Q-TubH aggregate inhibition, S. cerevisiae, yeast (AID 1616). To be noted: S. cerevisiae 75Q-TubH polyglutamine aggregation suppression; stronger effect = higher value.
Test [24] in a line: viability loss in pontine glioma line – cell-based, SU-DIPG-XIII, MIPE4.0, CellTiter-Glo, qHTS, dose response (AID 1347061; cut-off not given, nearly all actives have AC50 up to about 37 µM;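 also: cells exposed to compound for 48 hours before readout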). To be noted: CellTiter-Glo ATP luminescence.
Where [25] appears, read: stronger effect = lower value, cell number ratio, induced over uninduced.
The mark [26] stands for this setting: measured here: relative caspase fold change +Dox/-Dox.
Setting [27] is: measured here: total cells with miR-34 induction, stronger effect = lower value.
Setting [28] is: measured here: total cells without miR-34 induction.
[29] abbreviates: MELAS cybrid survival, CellTiter-Glo 48 h, stronger effect = higher value.
Where [30] appears, read: Rieske KO mouse fibroblast survival, CellTiter-Glo 72 h.

Where “and” joins values, the source holds several entries; their conditions need not be identical. Equal values may be shown once. Records with an inconclusive call do not appear. For some assays here: Potency and affinity values are given separately. Calls of active or inactive are those of the source.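 The calls were made as follows, unless noted: active = at least 20% inhibition of 6-phosphogluconate dehydrogenase activity; inactive = the rest.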

The inhibition is the relative decrease from the control value, in per cent. Broadly, the viability is a read-out of living cells in per cent, often relative to untreated cells.

Mitogen-activated protein kinase 7 (Homo sapiens), sequence (Q13164 whole entry, looked up, the tested form may be a part): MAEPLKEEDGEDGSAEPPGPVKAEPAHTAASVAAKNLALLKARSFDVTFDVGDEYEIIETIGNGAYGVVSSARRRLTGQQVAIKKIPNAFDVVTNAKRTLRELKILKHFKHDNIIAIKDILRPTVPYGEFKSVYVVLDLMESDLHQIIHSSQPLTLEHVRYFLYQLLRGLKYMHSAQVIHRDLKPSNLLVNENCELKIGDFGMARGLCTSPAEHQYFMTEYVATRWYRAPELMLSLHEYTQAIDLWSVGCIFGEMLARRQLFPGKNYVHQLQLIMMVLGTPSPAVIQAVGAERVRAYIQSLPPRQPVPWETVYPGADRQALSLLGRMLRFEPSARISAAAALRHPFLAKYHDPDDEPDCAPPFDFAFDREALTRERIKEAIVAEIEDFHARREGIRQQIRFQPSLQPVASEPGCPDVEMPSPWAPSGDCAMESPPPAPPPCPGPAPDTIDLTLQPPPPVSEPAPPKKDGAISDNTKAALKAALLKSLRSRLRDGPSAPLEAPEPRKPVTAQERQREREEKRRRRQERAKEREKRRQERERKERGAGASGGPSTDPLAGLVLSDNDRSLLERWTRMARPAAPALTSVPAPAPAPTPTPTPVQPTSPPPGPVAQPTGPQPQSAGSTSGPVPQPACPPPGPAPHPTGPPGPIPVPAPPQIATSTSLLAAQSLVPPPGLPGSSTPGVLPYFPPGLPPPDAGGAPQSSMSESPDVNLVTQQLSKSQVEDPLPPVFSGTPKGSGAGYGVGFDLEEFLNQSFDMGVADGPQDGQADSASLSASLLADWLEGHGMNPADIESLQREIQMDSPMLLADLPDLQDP
6-phosphogluconate dehydrogenase, decarboxylating (Homo sapiens), sequence (P52209 whole entry, looked up): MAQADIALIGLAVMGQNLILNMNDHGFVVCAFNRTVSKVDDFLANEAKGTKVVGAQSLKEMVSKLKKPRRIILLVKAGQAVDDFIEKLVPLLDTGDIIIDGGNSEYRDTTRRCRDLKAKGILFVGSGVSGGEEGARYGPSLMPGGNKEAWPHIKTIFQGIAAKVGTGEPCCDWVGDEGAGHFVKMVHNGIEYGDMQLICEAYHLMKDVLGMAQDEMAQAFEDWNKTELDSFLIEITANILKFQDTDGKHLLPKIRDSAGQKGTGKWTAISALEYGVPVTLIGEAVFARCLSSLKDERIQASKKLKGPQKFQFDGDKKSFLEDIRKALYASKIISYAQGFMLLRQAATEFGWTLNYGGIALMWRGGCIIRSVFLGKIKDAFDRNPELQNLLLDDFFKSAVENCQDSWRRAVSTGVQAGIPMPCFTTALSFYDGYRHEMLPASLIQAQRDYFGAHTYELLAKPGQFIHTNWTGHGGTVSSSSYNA
NAD(+) hydrolase SARM1 (Homo sapiens), sequence (Q6SZW1 whole entry, looked up): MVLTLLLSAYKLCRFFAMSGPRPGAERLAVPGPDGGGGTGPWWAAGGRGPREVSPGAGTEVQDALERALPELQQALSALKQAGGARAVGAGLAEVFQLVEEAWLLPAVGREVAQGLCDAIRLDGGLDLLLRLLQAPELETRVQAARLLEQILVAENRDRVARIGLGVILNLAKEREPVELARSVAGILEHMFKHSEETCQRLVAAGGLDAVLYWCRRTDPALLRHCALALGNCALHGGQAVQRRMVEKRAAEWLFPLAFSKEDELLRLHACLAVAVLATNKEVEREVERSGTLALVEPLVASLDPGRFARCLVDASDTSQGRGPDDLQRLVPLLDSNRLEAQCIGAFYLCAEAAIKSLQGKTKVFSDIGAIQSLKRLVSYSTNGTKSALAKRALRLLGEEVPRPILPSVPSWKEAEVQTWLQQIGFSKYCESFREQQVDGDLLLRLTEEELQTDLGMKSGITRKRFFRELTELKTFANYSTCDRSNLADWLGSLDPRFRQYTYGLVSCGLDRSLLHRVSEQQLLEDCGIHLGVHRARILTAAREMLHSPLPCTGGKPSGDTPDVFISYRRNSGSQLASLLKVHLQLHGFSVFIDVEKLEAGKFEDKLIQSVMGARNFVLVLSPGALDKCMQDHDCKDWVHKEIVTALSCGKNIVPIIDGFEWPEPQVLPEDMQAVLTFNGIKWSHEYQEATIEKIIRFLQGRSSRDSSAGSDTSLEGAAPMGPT
ATP-dependent translocase ABCB1 (Homo sapiens), sequence (P08183 whole entry, looked up): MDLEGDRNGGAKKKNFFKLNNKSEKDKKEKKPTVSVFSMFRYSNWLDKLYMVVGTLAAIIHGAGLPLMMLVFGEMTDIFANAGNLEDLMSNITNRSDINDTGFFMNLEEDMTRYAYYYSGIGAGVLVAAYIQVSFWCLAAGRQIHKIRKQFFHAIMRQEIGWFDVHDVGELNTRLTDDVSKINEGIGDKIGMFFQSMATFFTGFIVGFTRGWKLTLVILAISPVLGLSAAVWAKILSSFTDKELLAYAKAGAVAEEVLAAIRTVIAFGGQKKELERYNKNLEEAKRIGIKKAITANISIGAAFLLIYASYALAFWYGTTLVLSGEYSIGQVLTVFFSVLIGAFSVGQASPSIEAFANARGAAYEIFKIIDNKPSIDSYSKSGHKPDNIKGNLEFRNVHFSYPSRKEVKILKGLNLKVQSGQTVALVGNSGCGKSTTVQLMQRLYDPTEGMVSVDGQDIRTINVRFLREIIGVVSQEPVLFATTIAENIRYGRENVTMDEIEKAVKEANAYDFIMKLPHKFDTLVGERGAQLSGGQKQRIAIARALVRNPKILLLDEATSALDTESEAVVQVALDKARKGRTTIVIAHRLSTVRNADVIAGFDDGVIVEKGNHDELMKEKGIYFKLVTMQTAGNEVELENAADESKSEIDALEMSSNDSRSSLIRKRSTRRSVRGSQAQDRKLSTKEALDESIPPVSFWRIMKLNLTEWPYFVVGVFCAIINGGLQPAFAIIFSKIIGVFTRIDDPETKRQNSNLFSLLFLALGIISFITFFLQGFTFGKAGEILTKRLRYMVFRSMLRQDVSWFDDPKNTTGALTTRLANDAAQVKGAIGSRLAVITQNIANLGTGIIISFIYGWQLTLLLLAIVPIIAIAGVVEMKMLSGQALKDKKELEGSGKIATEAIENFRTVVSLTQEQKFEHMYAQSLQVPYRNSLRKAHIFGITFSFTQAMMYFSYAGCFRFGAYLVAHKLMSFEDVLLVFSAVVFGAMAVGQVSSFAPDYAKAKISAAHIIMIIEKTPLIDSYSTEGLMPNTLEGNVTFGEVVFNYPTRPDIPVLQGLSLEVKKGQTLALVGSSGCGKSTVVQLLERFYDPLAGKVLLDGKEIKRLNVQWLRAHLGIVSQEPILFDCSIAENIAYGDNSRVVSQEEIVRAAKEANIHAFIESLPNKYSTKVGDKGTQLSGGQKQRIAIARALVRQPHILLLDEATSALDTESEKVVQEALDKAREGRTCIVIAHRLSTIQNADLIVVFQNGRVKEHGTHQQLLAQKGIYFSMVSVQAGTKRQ

Regarding `COc1ccc2ccc(=O)oc2c1CC=C(C)C`, in test [1], the inhibition is 9.51% (inactive). Further, the molecule was classed as inactive in [2] and in test [3]. Further, the fold change is 0.94 (inactive) in [4] (setting [25]) and 0.78 in [4] (setting [26]). In addition, the cell count in [4] (setting [27]) was determined as 8510; in test [4] (setting [28]), 9050. Moreover, the z-score in [5] (setting [29]) is -0.211 (inactive); in test [5] (setting [30]), -1.1. Besides, the luciferase signal in test [6] is 36 AU (inactive).
For the molecule `C=C[C@H]1CN2CCC1C[C@@H]2[C@@H](O)c1ccnc2ccc(OC)cc12` (stereo not given in full), the fluorescence slope change in test [7] was 95% (active). Also, the period change in test [8] was -0.225 h (inactive). Moreover, the survival in [9] is 6.17 (inactive). Besides, the parasite load remaining in [10] was 28.6% (inactive). Besides, the viability in [10] turned out to be 94.6%. Further, the inhibition is -1% (inactive) in test [11] and -0.543% (inactive) in test [1]. Moreover, in test [12], the fluorescence ratio (interference) is 1 (inactive). Also, the figures for the fold change in test [4] (setting [25]) and in test [4] (setting [26]) were 1.07 (inactive) and 1.29, respectively. In addition, the cell count in [4] (setting [27]) was 9920; in test [4] (setting [28]), 9300. In [13], the outcome was inactive. For the same molecule, the z-score in test [14] was -1.04 (inactive).
`CN(C)CCCO[C@@H]1[C@H]2OC(C)(C)O[C@H]2O[C@@H]1[C@H](O)CO`: the parasite load remaining in [10] was 63.5% (inactive). Further, the viability in [10] turned out to be 92.5%. Further, the inhibition in [1] was 8.75% (inactive). For the same molecule, the fold change was 0.9 (inactive) in test [4] (setting [25]) and 1.16 in [4] (setting [26]). The cell count in test [4] (setting [27]) came out at 9050; in test [4] (setting [28]) it was 10100. For the same molecule, the z-score is 0.565 (inactive) in test [5] (setting [29]) and -0.271 in [5] (setting [30]). For the same molecule, the luciferase signal in [6] is 44 AU (inactive).
For `CN[C@@H]1[C@@H](O[C@H]2O[C@H](CO)[C@@H](N)[C@H](O)[C@H]2O)O[C@H]2C[C@@H](N)[C@@H](O[C@H]3[C@H](O)[C@@H](O)[C@H](N)C[C@@H]3N)O[C@@H]2[C@@H]1O`, in [10], the parasite load remaining is 21.5% (inactive). In addition, in test [10], the viability turned out to be 69%. For the same molecule, the inhibition in test [1] was 3.92% (inactive). For the same molecule, the values for the fold change in test [4] (setting [25]) and in test [4] (setting [26]) were 0.906 (inactive) and 1.04, respectively. The cell count in test [4] (setting [27]) is 9860; in test [4] (setting [28]), 10900. The figures for the z-score in test [5] (setting [29]), in test [5] (setting [30]) and in [14] were 0.598 (inactive), 0.317 and 0.86 (inactive), respectively. Further, in test [15], the remaining NAD is 10 nM (inactive). The luciferase signal in test [6] was 28 AU (inactive).
On to `CC(=O)NCCc1c[nH]c2ccc(O)cc12`, for which the results for the inhibition in test [16], in [11] and in test [1] were 26.8%, 0% (inactive) and 8.58% (inactive), respectively. For the same molecule, the score in [17] was determined as 1.5. The rescue above control in test [18] stood at 2.04. Further, in test [19], the cytochrome c release ratio turned out to be 0.84. The molecule further returned an inhibition of aggregation in test [20] of 31.4%. Moreover, the glutamate uptake change in [21] stood at 0.88%. In test [22], this molecule returned an inclusion score of 2. In [23], this molecule registered an aggregation suppression score of 1.34. Also, the period change in test [8] is -0.07 h (inactive). Further, in test [12], the fluorescence ratio (interference) was 1 (inactive). Also, the results for the fold change in test [4] (setting [25]) and in test [4] (setting [26]) were 1.02 (inactive) and 1.87, respectively. For the same molecule, the cell count in test [4] (setting [27]) is 10700; in test [4] (setting [28]), 10400. Further, in [13], the molecule was called inactive. Further, the luciferase signal in test [6] is 32 AU (inactive). Further, in test [14], the z-score was 0.08 (inactive).
For the molecule `CO/N=C(\C(=O)N[C@@H]1C(=O)N2C(C(=O)OCOC(=O)C(C)(C)C)=C(/C=C\c3scnc3C)CS[C@H]12)c1csc(N)n1`, the inhibition in test [1] is -4.41% (inactive). Also, the molecule was classed as inactive in test [24] and in test [2]. In [15], the remaining NAD is 10 nM (inactive).
Turning to `CCOc1nc2cccc(C(=O)OC(C)OC(=O)OC3CCCCC3)c2n1Cc1ccc(-c2ccccc2-c2nn[nH]n2)cc1` (stereo not given), the parasite load remaining in test [10] is 137% (inactive) and 50.7% (inactive). Also, in test [10], the viability was 83.9% and 101%. Besides, in test [1], the inhibition was 2.36% (inactive). Besides, the fold change in [4] (setting [25]) was 0.972 (inactive) and 0.852 (inactive); in test [4] (setting [26]), 0.675 and 3.41. Besides, the cell count in test [4] (setting [27]) was 8090 and 11000; in test [4] (setting [28]), 8320 and 12900. Besides, the z-score in [5] (setting [29]) was 0.432 (inactive); in test [5] (setting [30]), -0.0296. In addition, the remaining NAD in test [15] was 10 nM (inactive). Besides, the luciferase signal in [6] was 40 AU (inactive).

Values taken from PubChem BioAssay.
